Source: PubChem BioAssay (National Center for Advancing Translational Sciences (NCATS))
Cycloheximide cs: counter-screen for Shiga toxin inhibitors: cycloheximide protein synthesis inhibition; cell reporter, cycloheximide protein synthesis inhibition counterscreen; max response, %; hit rate 12% among 300,000; AID 2314; in the data active means max response mostly above about 13%, no sharp cut-off; inactive means mostly below about 14%; further: read at 38.3 µM for the half of the compounds with a filed dose; 0% is about no effect
Pf growth 48h: inhibits P. falciparum growth in the first generation, 48 h; P. falciparum luciferase growth in erythrocytes, 48 h; Potency, µM (series often up to 28.7 µM), without a hit: top-dose activity change, negative = inhibition, hits mostly inhibitors; hit rate 5.9% among 310,000; AID 504832; further: potency means the concentration at half of the fitted maximal effect; on the % scale 0 is the no-effect control and ±100 the full control effect
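First compound was added to culture medium, then infected red cells at 0.1% parasitemia and 2% hematocrit (final). After incubation at 37 C under 5% CO2, luciferase detection reagent was dispensed and light output recorded.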
HCMV inh: human cytomegalovirus inhibition; HFF cells, HCMV-luciferase reporter, 72 h; hits give low values; activity change, negative = inhibition, % at 57.5 µM; hit rate 4.5% among 410,000; in the data active means activity change below about -60%; inconclusive means no clear call, values can overlap the other calls; inactive means above about -39%; further: on the % scale 0 is the no-effect control and ±100 the full control effect
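Cell-based, HFFs, 1000 cells/well, 16 h 37C; cpds in DMSO + HCMV-luc, MOI 1 PFU/cell; 72 h 37C; OneGlo luminescence after 5 min RT; norm. to buffer vs Salinomycin 10uM.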
Pf growth 96h: P. falciparum growth inhibition at 96 hours; P. falciparum luciferase reporter growth, 96 h; Potency, µM (top dose mostly 28.7 µM), for the others: at the top dose activity change, negative = inhibition, most hits filed as inhibitors; hit rate 6.9% among 320,000; AID 504834; further: potency means the concentration at half of the fitted maximal effect; on the % scale 0 is the no-effect control and ±100 the full control effect
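Parasite growth measured via integrated firefly luciferase reporter in P. falciparum. Infected erythrocytes at 2% hematocrit, 0.05% parasitemia final were treated 96 hours at 37 C under 5% CO2, and luminescence was read.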
Shiga inhibitor: Shiga toxin inhibition | Vero cells, Shiga toxin protein synthesis inhibition reporter | inhibition, % at 38.7 µM | hit rate 9.2% among 290,000 | AID 2315; in the data active means inhibition mostly above about 28%, no sharp cut-off; inactive means mostly below about 43%; further: 0% is about no effect
* marks the source's active call; other numbers are inactive results; i = inactive; ? = inconclusive; nt = no result given; [ ] = dose if it differs, or a comment. This is a sample that favours compounds with a hit; in the whole collection about 20% have one here. Unless noted, the call rests on the fitted dose curve; in most records, active means well fitted inhibition curve with a large enough effect; inconclusive means small, poorly fitted or top-dose-only effect, or another doubt; inactive means no such curve, though single readings can be large or run the other way.

SMILES	Cycloheximide cs	Pf growth 48h	HCMV inh	Pf growth 96h	Shiga inhibitor
O=C(/C=C/Nc1cccc(O)c1)c1ccccc1	15.1	328.2%	90.3	i	16.2
COC(=O)C1CCN(c2ccc(Cl)nn2)CC1	13.8	1.47µM*	-24.7	?	26.5
Cc1ccc(C(=O)NC2CCCCCC2)cc1S(=O)(=O)N1CCOCC1	28.0*	-27.3%	53.3	-20.4%	30.1
COc1ccccc1N1CCN(C2CCN(S(=O)(=O)c3ccc(C)cc3)CC2)CC1	-1.2	?	0.0	4.15µM*	11.5
c1ccc(COc2ccc(OCCn3cncn3)cc2)cc1	25.1*	189.4%	76.7	nt	53.8*
COc1ccccc1N/C(N)=N/c1nc(CSc2nc3ccccc3s2)cc(=O)[nH]1	12.3	14.4%	nt	?	47.9*
CCO[C@@H]1OC(C(=O)NCc2nc3ccccc3[nH]2)=C[C@H](C)[C@H]1CCCO	6.7	1.7%	-39.6	4.7%	9.9
CCOC(=O)CNC(=O)CN1CCC(c2nc3ccccc3[nH]2)CC1	0.9	26.2%	-7.3	?	9.4
Cc1cccc(C)c1NC(=O)CSc1nnc(Cn2nnc(-c3ccccc3)n2)n1-c1ccccc1	-0.7	9.28µM*	1.5	-16.7%	-10.8
O=C(CSc1nc2ccccc2[nH]1)N/N=C/c1ccco1	24.5*	14.5%	-19.1	45.2%	62.4*
Cc1cc(C)cc(NS(=O)(=O)c2ccc3c(c2)c(=O)n(C)c(=O)n3C)c1	-5.8	11.7µM*	?	nt	3.2
Cc1ccc[n+](CC(=O)Nc2ccc(N(C)C)cc2)c1	2.2	-18.4%	93.7	5.22µM*	-2.8
CCS(=O)(=O)c1nc(S(=O)(=O)c2ccc(C)cc2)c(N2CC(C)OC(C)C2)s1 (centres undefined)	-2.8	-17.8%	?	14.7µM*	-1.2
O=[N+]([O-])c1ccc(COc2ccccc2/C=N/O)cc1	44.9*	68.6%	-19.7	60.3%	89.5*
O=C(CSc1nc2ncccc2[nH]1)NCc1ccccc1	15.8*	0.4%	40.4	-1.0%	6.2
O=[N+]([O-])c1ccc(NC(=S)N2CCc3ccccc32)cc1	29.3	25.1%	?	?	41.9*
c1ccc(CCNc2nc3ccccc3s2)cc1	66.8*	nt	-3.7	-35.7%	84.6*
Cn1c(=O)c2c(-c3ccccc3)n(-c3ccc(N)cc3)cc2n(C)c1=O	nt	nt	-13.0	nt	nt
Nc1ccccc1SCc1csc(-c2ccc(Cl)cc2)n1	44.1*	171.5%	27.0	51.7%	112.9*
Cc1nnsc1C(=O)Nc1ccccc1Cl	-1.5	5.8%	-20.6	-18.9%	-12.9
O=C(Nc1nccs1)c1ccc([N+](=O)[O-])cc1Cl	12.0	55.4%	23.0	10.4µM*	50.7
O=C(CN1CCCc2ccccc21)Nc1cccc(S(=O)(=O)N2CCOCC2)c1	nt	?	12.4	?	nt
O=C(O)c1cc(NC(=O)c2ccccc2[N+](=O)[O-])ccc1O	-4.9	33.6%	-19.9	-20.4%	-5.9
N#C/C(=C\c1ccc(-c2ccccc2[N+](=O)[O-])o1)C(N)=O	-0.7	?	-5.0	3.4%	3.9
O=C(NC1CC1)C1CC(=O)N(c2ccc(F)cc2)C1 (centres undefined)	-5.9	7.8%	-20.4	33.4%	-5.2
SMILES	Cycloheximide cs	Pf growth 48h	HCMV inh	Pf growth 96h	Shiga inhibitor
Cc1ccc(-c2ocnc2C(=O)Nc2ccccc2NC(=O)c2ccccn2)cc1	9.2	2.08µM*	?	17.7%	-12.3
O=C(Nc1nncs1)C12CC3CC(CC(Cl)(C3)C1)C2	0.3	-13.9%	29.9	-8.2%	-1.6
CCc1ccccc1NC(=O)CCN1C(=O)C2CC=CCC2C1=O (centres undefined)	-1.6	27.0%	21.1	11.7µM*	-2.9
CC(=O)Nc1cccc(-c2cn3ccccc3n2)c1	39.1	81.6%	81.1	13.1µM*	39.5
CC1=NN(c2nc(-c3ccccc3)cs2)C(=O)C1	16.0*	?	8.9	70.4%	23.9
CN(C)S(=O)(=O)c1ccc2[nH]cc(/C=C/c3nc4ccccc4c(=O)n3-c3ccccc3)c2c1	5.8	9.28µM*	-6.7	?	-13.5
CCOC(=O)/C(=C/c1ccc(OC(=O)c2ccccc2)cc1)C(C)=O	6.9	-2.8%	64.2	-11.4%	38.8*
CC1CCN(c2nc3c(c(=O)[nH]c(=O)n3C)n2Cc2ccccc2Cl)CC1	-2.0	-22.3%	-3.7	9.28µM*	-4.0
COc1ccccc1OCCOCCOc1c(C)cc(C)cc1Br	-2.1	-4.8%	-21.7	2.94µM*	-11.1
Cc1c(NC(=S)N/N=C/C=C/c2ccccc2)c(=O)n(-c2ccccc2)n1C	21.2	?	-18.1	?	31.7
COC(=O)[C@H]1[C@H](CO)[C@H]2Cn3c(cccc3=O)[C@@H]1N2Cc1cocn1	nt	nt	-13.2	nt	nt
CC(=O)N1CCN(c2ccc(NC(=O)c3ccco3)cc2)CC1	17.9	143.6%	112.2	20.7%	71.7*
CCCC(CCC)C(=O)NC1CC(=O)N(c2ccc3c(c2)OCCO3)C1 (centres undefined)	nt	nt	19.4	nt	nt
CCC(CC)NC(=O)c1ccc2c(c1)OCCO2	10.2	20.9%	7.9	nt	-7.3
CC(=O)N/N=C/c1cc([N+](=O)[O-])ccc1OCCOc1ccccc1	0.5	2.1%	-0.1	6.57µM*	-18.2
Cc1ccc(C)c(S(=O)(=O)NCc2ccc(C(=O)N3CCCCC3C)cc2)c1 (centres undefined)	-7.3	nt	-14.3	4.15µM*	-9.6
COc1c2ccccc2nn1-c1ccc(-c2cn(Cc3ccccc3)nn2)cc1	nt	nt	-27.6	nt	nt
Nc1ncnc2c1ncn2C1O[C@H](CO)[C@@H](O)[C@@H]1O (some centres undefined)	nt	-19.7%	35.3	43.7%	nt
CCCCCCC1NC(C(=O)O)CS1 (centres undefined)	-4.9	18.6%	-4.5	23.2%	8.6
CCN(CC)C(=O)Cn1cc(SCC(=O)Nc2ccccc2F)c2ccccc21	nt	nt	4.1	nt	nt
Cc1ccc(CNC(=O)CS(=O)Cc2nc(-c3ccccc3F)oc2C)cc1 (centres undefined)	2.1	8.7%	-29.7	30.1%	-9.1
COc1ccccc1CNC(=O)CCc1ccccc1	7.8	-8.1%	41.7	?	5.4
NS(=O)(=O)c1ccc(NC(=O)CN(C(=O)C(F)(F)F)C2CCCC2)cc1	nt	nt	-34.0	nt	nt
C(=C\c1ccccn1)/c1ccccn1	63.5*	120.9%	79.9	130.0%	105.4*
CCOc1ccc(NC(=O)CN2C(=O)S/C(=C/c3cccn3C)C2=O)cc1	-2.0	-12.4%	?	?	-9.9
SMILES	Cycloheximide cs	Pf growth 48h	HCMV inh	Pf growth 96h	Shiga inhibitor
COc1ccc(NC(=O)c2c(-c3c(Cl)cccc3Cl)noc2C)c(OC)c1	-7.0	1.65µM*	-22.3	29.0%	-0.5
CCCn1c2ccccc2c2cnn(CC(=O)Nc3cc(C)c(Cl)cc3OC)c(=O)c21	nt	nt	-7.4	nt	nt
Cc1ccc(N(CC(=O)Nc2ccc(C)c(Cl)c2)S(=O)(=O)c2cccs2)cc1	nt	nt	-11.0	nt	nt
COc1ccc(C(=O)CC(=O)C(=O)Nc2ccccc2C(F)(F)F)cc1	-0.3	nt	2.3	-10.2%	4.8
COc1ccc(/C=C/C(=O)c2cc3c(cc2N)OCO3)cc1	33.0*	419.9%	12.2	?	80.2*
O=C(NCCOc1ccccc1F)c1cccc(S(=O)(=O)N2CCN(c3ccccc3)CC2)c1	nt	?	-26.0	?	nt
COC(=O)c1[nH]c2ccc(C)cc2c1NC(=O)CN1CCN(Cc2ccccc2)CC1	0.6	nt	-10.2	-16.3%	4.2
